Assay results from PubChem BioAssay (NCATS).
Inconclusive results are not listed. Entries that show only a call come without a potency. Active and inactive are the calls of the source. Calls follow the shape of the full dose curve; tested in HEK293 reporter line.

Experiment: qHTS for Inhibitors of the Functional Ribonucleoprotein Complex (vRNP) of Lassa (LASV) Arenavirus: LASV Primary Screen - GLuc reporter signal (AID 1347082); also: nearly all actives have a fitted effect of over 60% in size
Settings: LASV minigenome vRNP, Gaussia luciferase reporter; series mostly up to 57.5 µM

SMILES	Potency
O=S(=O)(O)c1ccc2nc(-c3ccccc3)[nH]c2c1	inactive
Cc1c(C(C)C)c(=O)n(-c2ccccc2)n1C	inactive
CC(=O)N(CC(O)CO)c1c(I)c(C(=O)NCC(O)CO)c(I)c(C(=O)NCC(O)CO)c1I (stereo not given)	inactive
Nc1ccc(S(=O)(=O)NC(=O)c2ccccc2)cc1	inactive
Cc1oc(=O)oc1COC(=O)[C@@H]1N2C(=O)[C@@H](NC(=O)[C@H](N)c3ccccc3)[C@H]2SC1(C)C	inactive
COC(=O)/C=C(/C)N	inactive
CC[C@]12CCCN3CCc4c(n(c5ccccc45)[C@@](O)(C(=O)OC)C1)[C@@H]32	inactive
CCCCCC(C)N (stereo not given)	inactive
Nc1nc(N)c(-c2ccccc2)s1	inactive
CC(C)(Sc1cc(C(C)(C)C)c(O)c(C(C)(C)C)c1)Sc1cc(C(C)(C)C)c(O)c(C(C)(C)C)c1	inactive
CCOC(=O)c1ccccc1O	inactive
O=C(O)c1cccnc1	inactive
CC(C)OC(=O)OCOP(=O)(CO[C@H](C)Cn1cnc2c(N)ncnc21)OCOC(=O)OC(C)C	inactive
CC(C)=CCC[C@@](C)(O)[C@H]1CC=C(C)CC1	inactive
O=C1O[C@H](CO)[C@@H](O)[C@H](O)[C@H]1O	inactive
